# Read-outs that look alike come from different tables or passages of the source.
# Key:
# AAK1 = tested on: AAK1; parameters: species or system human, MV4-11 + K-562 + COLO205 + SK-N-BE2 + OVCAR-8; conditions: read-out: apparent Kd, n = 1
# BMP2K = tested on: BMP2K; parameters: species or system human, MV4-11 + K-562 + COLO205 + SK-N-BE2 + OVCAR-8; conditions: read-out: apparent Kd, n = 1
# CLK1 = tested on: CLK1; parameters: species or system human, MV4-11 + K-562 + COLO205 + SK-N-BE2 + OVCAR-8; conditions: read-out: apparent Kd, n = 1
# CLK4 = tested on: CLK4; parameters: species or system human, MV4-11 + K-562 + COLO205 + SK-N-BE2 + OVCAR-8; conditions: read-out: apparent Kd, n = 1
# CSNK2A1;CSNK2A3 = tested on: CSNK2A1;CSNK2A3; parameters: species or system human, MV4-11 + K-562 + COLO205 + SK-N-BE2 + OVCAR-8; conditions: read-out: apparent Kd, n = 1
# CSNK2A2 = tested on: CSNK2A2; parameters: species or system human, MV4-11 + K-562 + COLO205 + SK-N-BE2 + OVCAR-8; conditions: read-out: apparent Kd, n = 1
# FLT4 = tested on: FLT4; parameters: species or system human, MV4-11 + K-562 + COLO205 + SK-N-BE2 + OVCAR-8; conditions: read-out: apparent Kd, n = 1
# GAK = tested on: GAK; parameters: species or system human, MV4-11 + K-562 + COLO205 + SK-N-BE2 + OVCAR-8; conditions: read-out: apparent Kd, n = 1
# GSK3A = tested on: GSK3A; parameters: species or system human, MV4-11 + K-562 + COLO205 + SK-N-BE2 + OVCAR-8; conditions: read-out: apparent Kd, n = 1
# GSK3B = tested on: GSK3B; parameters: species or system human, MV4-11 + K-562 + COLO205 + SK-N-BE2 + OVCAR-8; conditions: read-out: apparent Kd, n = 1
# PAK4 = tested on: PAK4; parameters: species or system human, MV4-11 + K-562 + COLO205 + SK-N-BE2 + OVCAR-8; conditions: read-out: apparent Kd, n = 1
# PKN1 = tested on: PKN1; parameters: species or system human, MV4-11 + K-562 + COLO205 + SK-N-BE2 + OVCAR-8; conditions: read-out: apparent Kd, n = 1
# PKN3 [1] = tested on: PKN3; parameters: species or system human, MV4-11 + K-562 + COLO205 + SK-N-BE2 + OVCAR-8; conditions: read-out: apparent Kd, n = 1;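 for IC50: NanoBRET target engagement in HEK293T cells transiently expressing full-length PKN3 with C-terminal NanoLuc, displacement of fluorescent tracer K5 (500 nM), BRET read after 2 h equilibration at 37 °C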
# PRKAG1 = tested on: PRKAG1; parameters: species or system human, MV4-11 + K-562 + COLO205 + SK-N-BE2 + OVCAR-8; conditions: read-out: apparent Kd, n = 1
# Q6ZSR9 = Q6ZSR9 (human, UniProt Q6ZSR9); parameters: species or system MV4-11 + K-562 + COLO205 + SK-N-BE2 + OVCAR-8; conditions: read-out: apparent Kd, n = 1
# Q6ZSR9, sequence (Q6ZSR9 whole entry, looked up): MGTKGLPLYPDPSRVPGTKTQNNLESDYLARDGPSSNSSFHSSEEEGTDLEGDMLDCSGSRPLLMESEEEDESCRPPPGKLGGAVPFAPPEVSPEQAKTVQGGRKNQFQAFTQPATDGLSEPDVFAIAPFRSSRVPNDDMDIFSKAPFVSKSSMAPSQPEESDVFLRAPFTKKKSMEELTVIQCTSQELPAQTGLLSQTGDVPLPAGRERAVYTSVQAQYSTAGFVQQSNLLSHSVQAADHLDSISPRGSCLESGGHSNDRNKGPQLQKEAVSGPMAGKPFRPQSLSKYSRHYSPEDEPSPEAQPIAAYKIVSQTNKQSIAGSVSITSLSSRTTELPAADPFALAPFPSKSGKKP
# RET = tested on: RET; parameters: species or system human, MV4-11 + K-562 + COLO205 + SK-N-BE2 + OVCAR-8; conditions: read-out: apparent Kd, n = 1
# SIK2 = tested on: SIK2; parameters: species or system human, MV4-11 + K-562 + COLO205 + SK-N-BE2 + OVCAR-8; conditions: read-out: apparent Kd, n = 1
# PKN3 [2] = conditions: hek293t cells
# MELK = tested on: MELK; parameters: species or system human, MV4-11 + K-562 + COLO205 + SK-N-BE2 + OVCAR-8; conditions: read-out: apparent Kd, n = 1
# NUAK1 = tested on: NUAK1; parameters: species or system human, MV4-11 + K-562 + COLO205 + SK-N-BE2 + OVCAR-8; conditions: read-out: apparent Kd, n = 1
# [3] = compound concentrations:100 nM and 1000 nM (sheet 'Samples')
smiles,measurement,setting,value
CN1C[C@@H]2Cn3c(c(C4=C(c5cn(C)c6ccccc56)C(=O)NC4=O)c4ccccc43)C[C@H]2C1.Cl [RO0320234-001],potency estimated from few doses,AAK1; [3],403 nM
same,potency estimated from few doses,BMP2K; [3],933 nM
same,potency estimated from few doses,CLK1; [3],162 nM
same,potency estimated from few doses,CLK4; [3],500 nM
same,potency estimated from few doses,CSNK2A1;CSNK2A3; [3],836 nM
same,potency estimated from few doses,CSNK2A2; [3],784 nM
same,potency estimated from few doses,FLT4; [3],878 nM
same,potency estimated from few doses,GAK; [3],186 nM
same,potency estimated from few doses,GSK3A; [3],99 nM
same,potency estimated from few doses,GSK3B; [3],50.7 nM
same,potency estimated from few doses,PAK4; [3],558 nM
same,potency estimated from few doses,PKN1; [3],1970 nM
same,potency estimated from few doses,PKN3 [1]; [3],1500 nM
same,potency estimated from few doses,PRKAG1; [3],352 nM
same,potency estimated from few doses,Q6ZSR9; [3],533 nM
same,potency estimated from few doses,RET; [3],371 nM
same,potency estimated from few doses,SIK2; [3],230 nM
CCn1c(-c2nonc2N)nc2c(C#CC(C)(C)O)nc(CN3CCCC3)cc21 [GSK1000163A],potency estimated from few doses,"PKN3 [1]; compound concentrations: 100 nM and 1000 nM (sheet 'Samples'), CATDS: 0.30633787059967998",558 nM
same,potency estimated from few doses,"Q6ZSR9; compound concentrations: 100 nM and 1000 nM (sheet 'Samples'), CATDS: 0.15882546471257",2130 nM
same,IC50,"PKN3 [2]; read-out: Average, SD, n = 4",6970 nM
same,IC50,PKN3 [2]; read-out: Rep 1,11100 nM
same,IC50,PKN3 [2]; read-out: Rep 2,9200 nM
same,IC50,PKN3 [2]; read-out: Rep 3,6130 nM
same,IC50,PKN3 [2]; read-out: Rep 4,1430 nM
COc1cccc(NC(=O)NC2CCN(c3ccnc(Nc4cc(OC)c(OC)c(OC)c4)n3)C2)c1 (stereo not drawn) [GSK1379763A],potency estimated from few doses,"AAK1; compound concentrations: 100 nM and 1000 nM (sheet 'Samples'), CATDS: 1",1850 nM
O=C1NC(=O)C(N2CCc3ccccc32)=C1c1ccccc1Cl [SB-373598],potency estimated from few doses,AAK1; [3],284 nM
same,potency estimated from few doses,BMP2K; [3],478 nM
same,potency estimated from few doses,CLK1; [3],275 nM
same,potency estimated from few doses,CLK4; [3],246 nM
same,potency estimated from few doses,CSNK2A1;CSNK2A3; [3],315 nM
same,potency estimated from few doses,CSNK2A2; [3],301 nM
same,potency estimated from few doses,FLT4; [3],478 nM
same,potency estimated from few doses,GAK; [3],167 nM
same,potency estimated from few doses,GSK3A; [3],104 nM
same,potency estimated from few doses,GSK3B; [3],177 nM
same,potency estimated from few doses,MELK; [3],1000 nM
same,potency estimated from few doses,NUAK1; [3],287 nM
same,potency estimated from few doses,PAK4; [3],298 nM
same,potency estimated from few doses,PKN1; [3],1180 nM
same,potency estimated from few doses,PKN3 [1]; [3],566 nM
same,potency estimated from few doses,PRKAG1; [3],215 nM
same,potency estimated from few doses,Q6ZSR9; [3],280 nM
same,potency estimated from few doses,RET; [3],239 nM
same,potency estimated from few doses,SIK2; [3],192 nM
Cl.NCc1ccc(-c2nc(-c3ccc(Cl)c(O)c3)c(-c3ccncc3)[nH]2)cc1 [SB-476429-A],potency estimated from few doses,PKN3 [1]; [3],36 nM
same,IC50,"PKN3 [2]; read-out: Average, SD, n = 4",243 nM
same,IC50,PKN3 [2]; read-out: Rep 1,589 nM
same,IC50,PKN3 [2]; read-out: Rep 2,211 nM
same,IC50,PKN3 [2]; read-out: Rep 3,86.7 nM
same,IC50,PKN3 [2]; read-out: Rep 4,85.4 nM
Cn1ncc2c(N)ncnc21 [SKF-18267],potency estimated from few doses,"AAK1; compound concentrations: 100 nM and 1000 nM (sheet 'Samples'), CATDS: 4.0309487407882601E-3",1310 nM
same,potency estimated from few doses,"BMP2K; compound concentrations: 100 nM and 1000 nM (sheet 'Samples'), CATDS: 3.9456431934801499E-3",1380 nM
same,potency estimated from few doses,"CLK1; compound concentrations: 100 nM and 1000 nM (sheet 'Samples'), CATDS: 4.6708282192626498E-3",936 nM
same,potency estimated from few doses,"CLK4; compound concentrations: 100 nM and 1000 nM (sheet 'Samples'), CATDS: 3.9570541670233801E-3",1370 nM
same,potency estimated from few doses,"CSNK2A1;CSNK2A3; compound concentrations: 100 nM and 1000 nM (sheet 'Samples'), CATDS: 3.9180257487408596E-3",1410 nM
same,potency estimated from few doses,"FLT4; compound concentrations: 100 nM and 1000 nM (sheet 'Samples'), CATDS: 3.68265662419527E-3",1670 nM
same,potency estimated from few doses,"GAK; compound concentrations: 100 nM and 1000 nM (sheet 'Samples'), CATDS: 4.6125077933925696E-3",961 nM
same,potency estimated from few doses,"GSK3A; compound concentrations: 100 nM and 1000 nM (sheet 'Samples'), CATDS: 6.4966954074714102E-3",507 nM
same,potency estimated from few doses,"GSK3B; compound concentrations: 100 nM and 1000 nM (sheet 'Samples'), CATDS: 6.1120630546354802E-3",562 nM
same,potency estimated from few doses,"MELK; compound concentrations: 100 nM and 1000 nM (sheet 'Samples'), CATDS: 3.6400689102280299E-3",1720 nM
same,potency estimated from few doses,"NUAK1; compound concentrations: 100 nM and 1000 nM (sheet 'Samples'), CATDS: 3.5163912979630598E-3",1910 nM
same,potency estimated from few doses,"PAK4; compound concentrations: 100 nM and 1000 nM (sheet 'Samples'), CATDS: 4.003241038036E-3",1330 nM
same,potency estimated from few doses,"PKN1; compound concentrations: 100 nM and 1000 nM (sheet 'Samples'), CATDS: 4.0652178532190096E-3",1280 nM
same,potency estimated from few doses,"PRKAG1; compound concentrations: 100 nM and 1000 nM (sheet 'Samples'), CATDS: 6.4543335305036397E-3",512 nM
same,potency estimated from few doses,"RET; compound concentrations: 100 nM and 1000 nM (sheet 'Samples'), CATDS: 4.7446456770992903E-3",906 nM
same,potency estimated from few doses,"SIK2; compound concentrations: 100 nM and 1000 nM (sheet 'Samples'), CATDS: 4.9685571215498103E-3",824 nM
CCOc1nccc2c1nc(-c1nonc1N)n2CC [SB-737198],potency estimated from few doses,"PKN3 [1]; compound concentrations: 100 nM and 1000 nM (sheet 'Samples'), CATDS: 0.243522946677111",869 nM
same,potency estimated from few doses,"SIK2; compound concentrations: 100 nM and 1000 nM (sheet 'Samples'), CATDS: 0.197359346007206",1500 nM
same,IC50,"PKN3 [2]; read-out: Average, n = 4",> 50000 nM
same,IC50,PKN3 [2]; read-out: Rep 1,> 50000 nM
same,IC50,PKN3 [2]; read-out: Rep 2,> 50000 nM
same,IC50,PKN3 [2]; read-out: Rep 3,> 50000 nM
same,IC50,PKN3 [2]; read-out: Rep 4,> 50000 nM
O=C1NC(=O)/C(=C/c2ccc3ncccc3c2)S1 [RO4603632-000],potency estimated from few doses,"CSNK2A1;CSNK2A3; compound concentrations: 100 nM and 1000 nM (sheet 'Samples'), CATDS: 0.36519548051145401",279 nM
same,potency estimated from few doses,"CSNK2A2; compound concentrations: 100 nM and 1000 nM (sheet 'Samples'), CATDS: 0.36768987461520503",276 nM

# — paper PMC11062922 (Nature Chemical Biology, 2023)
